Assay results as given in PubChem BioAssay (NCATS).
Inconclusive results are not listed. Activity calls are given as the source filed them. Calls come from the whole dose curve; as a rule, active = well fitted inhibition curve with a large enough effect; inconclusive = small, poorly fitted or top-dose-only effect; inactive = flat fitted curve, though single readings scatter. Peptide text beside a SMILES is read from it.

system: CRL-7250; assay: qHTS assay to identify novel small-molecules to repurpose for Merkel cell carcinoma treatment (AID 1296009); settings: MCC and control cell lines, CellTiter-Glo viability, 72 h; series mostly up to 92 µM; activity change, negative = cytotoxicity: at the top concentration; note: nearly all actives have a fitted effect of over 60% in size
Method in brief: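 Cells exposed to NPC (8-point) and MIPE (11-point) compound dilutions for 72 hr at 37 degree celsius; viability read by CellTiter-Glo luminescence, normalized to no-cell and DMSO in-plate controls.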

Compound	outcome
Cc1c(F)cc(C(=O)NC2CC2)cc1-c1ccc(C(=O)NCC(C)(C)C)cn1	inactive
COc1cc(C(=O)OC[C@@]2(O)CO[C@@H](O[C@H]3[C@H](Oc4ccc(O)cc4)O[C@H](CO)[C@@H](O)[C@@H]3O)[C@@H]2O)cc(OC)c1O	inactive [at 17.4 µM]
O=C(c1ccc(C#Cc2cccc(F)c2)cn1)N1CC2CC2C1 (centres undefined)	inactive
C[C@H](Oc1ccc(S(C)(=O)=O)cc1C(=O)N1CCN(c2ncc(C(F)(F)F)cc2F)CC1)C(F)(F)F	inactive
O=C(OC(C(F)(F)F)C(F)(F)F)N1CCN(Cc2cccc(Oc3ccccc3)c2)CC1	inactive
COc1ccc(CNC(=O)c2cc(-c3cncc(C)c3)ncc2-c2nccs2)nc1OC	inactive
C=C(C)[C@@H]1CC[C@](C)(O)[C@@H](OC(=O)c2ccccc2)C1	inactive
CCc1cc(CC[C@]2(C3CCCC3)CC(O)=C(Cc3nc4nc(C)cc(C)n4n3)C(=O)O2)cc(CC)n1	inactive
COc1cc(C2OCC3(O)C(c4ccc(O[C@@H]5O[C@H](CO)[C@@H](O)[C@H](O)[C@H]5O)c(OC)c4)OCC23O)ccc1O (some centres undefined)	inactive [at 17.4 µM]
C/C=C(\C)C(=O)OC1CC2C(CC=C3CC(OC4CC(OC)C(OC5CC(OC)C(OC6CC(OC)C(OC7CC(OC)C(OC8CC(OC)C(OC9OC(CO)C(O)C(O)C9O)C(C)O8)C(C)O7)C(C)O6)C(C)O5)C(C)O4)CCC32C)C2(O)CCC(C(C)=O)C12C (centres undefined)	inactive [at 9.27 µM]
CC(C)C1NC(=O)C(CC2(O)c3ccccc3N3C(=O)C(Cc4ccccc4)NC32)NC1=O (centres undefined)	inactive [at 17.4 µM]
O=C(O[C@H]1[C@@H]2C=CO[C@@H](O[C@@H]3O[C@H](CO)[C@@H](O)[C@H](O)[C@H]3O)[C@@H]2[C@@]2(CO)O[C@@H]12)c1ccc(O)c(O)c1	inactive [at 17.4 µM]
O=C(/C=C/c1ccc(O)c(O)c1)OC[C@H]1O[C@@H](OC2CCCCC2O)[C@H](O)[C@@H](O)[C@@H]1O (some centres undefined)	inactive [at 17.4 µM]
C=C1C(OC(C)=O)CCC2(C)CC3(O)OC(=O)C(C)=C3CC12 (centres undefined)	inactive
C=CCCN1CCC2(CC1)CN(C(=O)c1c(F)cccc1F)c1ccc(Cl)cc12	inactive
CC1CCC2(C(=O)O)CCC3(C)C(=CCC4C5(C)CCC(OC(=O)/C=C/c6ccccc6)C(C)(C)C5CCC43C)C2C1C (centres undefined)	inactive [at 17.4 µM]
CC1NC(=O)CNC(=O)C(C(C)C)NC(=O)C2CCCN2C(=O)C(C(C)C)NC(=O)C(Cc2c[nH]c3ccccc23)NC1=O (centres undefined) (cyclo(GAWVPV); configuration not given here)	inactive [at 17.4 µM]
CC1(C)CC[C@]2(C(=O)O[C@@H]3O[C@H](CO)[C@@H](O)[C@H](O)[C@H]3O)CC[C@]3(C)C(=CCC4[C@@]5(C)C[C@@H](O)[C@H](O)C(C)(C)C5[C@H](O)C[C@]43C)[C@@H]2[C@@H]1O (some centres undefined)	inactive [at 17.4 µM]
COc1c2c(c(C)c3c1C(=O)OC3)OC1(C)CC(O)C34OC(OC)(OC3(C)C)C(O)CC4(C)C1C2 (centres undefined)	inactive [at 17.4 µM]
O=C(Nc1ccn[nH]1)c1c(F)cccc1F	inactive

Compound	outcome
O=C(/C=C/c1ccc(O)cc1)OC[C@H]1O[C@H](O[C@@]2(CO)O[C@@H](CO)[C@H](O)[C@H]2O)[C@H](O)[C@@H](O)[C@@H]1O	inactive [at 17.4 µM]
C=C1CC2C3(C)C(O)CC(=O)C(C)(C)C3C(O)C(OC(C)=O)C2(C)C2C(=O)OC(C)(C(=O)OC)C(=O)C12C (centres undefined)	inactive [at 17.4 µM]
Cn1c2ccc(F)cc2c2c(C(=O)N3CCCC3)cn(-c3ccccc3)c(=O)c21	inactive
Cn1c2ccc(NC(=O)c3ccccc3)cc2c(=O)n2nc(C(=O)O)cc12	inactive [at 17.4 µM]
CO[C@H]1c2cc(C(C)C)c(O)c(O)c2[C@@]23CCCC(C)(C)C2[C@@H]1OC3=O (some centres undefined)	inactive
CC1=C2C(=O)C=C(CO[C@@H]3O[C@H](CO)[C@@H](O)[C@H](O)[C@H]3O)[C@@H]2[C@H]2OC(=O)[C@H](C)[C@@H]2[C@@H](O)C1	inactive [at 17.4 µM]
CCCCNc1ccc(-c2ccc(CN3CCOCC3)cn2)c(NC2CCC(O)CC2)c1 (centres undefined)	inactive [at 17.4 µM]
CC1CCC2(CO)C(C(=O)O)=CCCC2C1(C)CCc1ccoc1 (centres undefined)	inactive
C=C1CC[C@@H]2[C@@](C)(CO[C@@H]3O[C@H](CO)[C@@H](O)[C@H](O)[C@H]3O)[C@H](O)CC[C@@]2(C)[C@@H]1CC/C(C)=C/CO[C@@H]1O[C@H](CO)[C@@H](O)[C@H](O)[C@H]1O	inactive [at 17.4 µM]
CC1=C(CO)CC(C(C)C2CCC3C4CC=C5CC(OC6OC(COC7OC(CO)C(O)C(O)C7O)C(O)C(O)C6O)CC(O)C5(C)C4CCC23C)OC1=O (centres undefined)	inactive [at 17.4 µM]
C[C@]1(OC(=O)/C=C/c2ccccc2)C[C@H](O)[C@]2(O)C=CO[C@@H](O[C@@H]3O[C@H](CO)[C@@H](O)[C@H](O)[C@H]3O)C12 (some centres undefined)	inactive [at 17.4 µM]
C/C=C1\[C@H](O[C@@H]2O[C@H](CO)[C@@H](O)[C@H](O)[C@H]2O)OC=C(C(=O)OC)[C@H]1CC(=O)OC	inactive [at 17.4 µM]
CC(C)C1(O)NC(=O)C(CC2(O)c3ccccc3N3C(=O)C(C)(C)NC32)n2c1nc1ccccc1c2=O (centres undefined)	inactive [at 17.4 µM]
CCC(C)/C=C(C)/C=C/C1=CC2=CC(=O)C(C)(O)C(OC(C)=O)C2CO1 (centres undefined)	inactive
COc1ccc(C2=CC(=O)OC2Cc2ccc(O)cc2)c(O)c1 (centres undefined)	inactive
CC(=O)OC[C@@]12[C@H](O)C[C@]3(C)C(=CCC4[C@@]5(C)CC[C@H](O[C@@H]6O[C@H](C(=O)O)[C@@H](O[C@@H]7O[C@H](CO)[C@@H](O)[C@H](O)[C@H]7O)[C@H](O)[C@H]6O[C@@H]6O[C@H](CO)[C@@H](O)[C@H](O)[C@H]6O)[C@](C)(CO)C5CC[C@]43C)[C@@H]1CC(C)(C)[C@@H](OC(C)=O)[C@@H]2O (some centres undefined)	inactive [at 9.27 µM]
C[C@@H]1O[C@@H](O[C@H]2[C@H](O)[C@@H](O)[C@H](OC(=O)[C@]34CCC(C)(C)C[C@H]3C3=CCC5[C@@]6(C)CC[C@H](O[C@@H]7O[C@H](C(=O)O)[C@@H](O)[C@H](O)[C@H]7O)C(C)(C)C6CC[C@@]5(C)[C@]3(C)CC4)O[C@@H]2CO)[C@H](O)[C@H](O)[C@H]1O (some centres undefined)	inactive [at 9.27 µM]
COc1cc(CCCO)ccc1O[C@@H]1O[C@H](CO)[C@@H](O)[C@H](O)[C@H]1O	inactive
CCCSc1nc(NC2CC2c2ccc(F)c(F)c2)c2nnn(C3CC(OCCO)C(O)C3O)c2n1 (centres undefined)	inactive
